Screens as filed in PubChem BioAssay.
TDP1 cell CPT = growth inhibition of DT40 Tdp1-/-;hTDP1 cells with camptothecin (screen for TDP1 inhibitors); chicken DT40 Tdp1-/-;hTDP1 cells + 20 nM CPT, ATP luminescence, 48 h; Potency, µM (series often up to 46.2 µM), most hits filed as inhibitors; actives 12% (n = 420,000); AID 686979; further: nearly all actives have a fitted effect of over 55% in size
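Chicken DT40 Tdp1-/- cells complemented with human TDP1, 400 cells/well, exposed to compounds plus 20 nM camptothecin for at least 48 h at 37 C; viability read as ATP content by CellTiter-Glo luminescence.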
IL1B secr inh = inhibitors of inflammasome signaling (IL-1 beta secretion); activity change, % at 57.5 µM; actives 4.7% (n = 360,000); THP-1 LPS/ATP IL-1B secretion, AlphaLISA, 16 h; hits give low values; in the data active means activity change below about -50%; inconclusive means mostly about -30% to -49%
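THP-1 cells pretreated 1 hr with compounds (up to 57.5 uM final), then stimulated with LPS (250 ng/mL final) plus ATP (1.25 mM final); secreted IL-1B measured by AlphaLISA after 16 hr, decreased signal indicating inhibition.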
HT1080 IDH1KD tx = toxicity to HT-1080 IDH1 knockdown cells (counter line); HT-1080 IDH1 knockdown viability, ATP luminescence, 48 h; actives 2% (n = 360,000); Potency, µM (top dose mostly 46.1 µM), actives largely listed as cytotoxic; AID 686971
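IDH1KD HT-1080 cells, 750/well, RPMI + 5% FBS; compound pinned after 2 h settling; 48 h, 37 °C; CellTiter-Glo luminescence; % activity normalised to DMSO and no-cell wells; curves fitted, classed by r2 and efficacy.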
DT40 TDP1 no CPT = qHTS for Inhibitors of human tyrosyl-DNA phosphodiesterase 1 (TDP1): qHTS in cells in absence of CPT. actives 15% (n = 420,000). Potency, µM (top dose mostly 46.2 µM), hits mostly inhibitors. AID 686978, 2013. DT40 Tdp1-/- hTDP1 cells, no CPT, ATP luminescence, 48 h; further: nearly all actives have a fitted effect of over 55% in size
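Camptothecin absent (DMSO only). Human TDP1-complemented DT40 knockout cells, 400 cells/well, 37 °C for minimum 48 hr; ATP measured via CellTiter-Glo, 30 min dark incubation, luminescence.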
HT1080-NT tox = kills 2HG-producing HT-1080-NT fibrosarcoma cells; HT-1080-NT fibrosarcoma viability, CellTiter-Glo ATP luminescence, 48 h; Potency, µM (top dose mostly 46.1 µM), hits mostly cytotoxic; actives 1.6% (n = 360,000); AID 686970;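 further: NT is the 2HG producing partner of a matched IDH1 knockdown line; nearly all actives have a fitted effect of over 55% in size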
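Fibrosarcoma NT cells, 750 per well in 5% FBS RPMI, were exposed to compound for 48 hours. Viability: CellTiter-Glo luminescence.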
ELG1 repair inh = blocks ELG1-dependent DNA repair in HEK293T cells | HEK293T ELG1-luciferase reporter, luminescence, 16 h; DNA damage induced by 5-fluorouridine | Potency, µM (series often up to 46.1 µM), hits mostly inhibitors | actives 2.3% (n = 330,000) | AID 504467; further: nearly all actives have a fitted effect of over 55% in size
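In this reporter screen, reduction of luminescence relative to DMSO vehicle indicated activity. Compounds and 5-fluorouridine were added together to 2,000 cells per well, incubated for 16 hr at 37 °C, then developed with ONE-Glo.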
Each line names hits and unclear results; the compound was inactive in the other large screens. Rows were chosen to be rich in hits. Some 19% of all compounds tested hit in one or more screens of this group. Unless noted, the call rests on the fitted dose curve; in most records, active means well fitted curve in the direction sought with a large enough effect; inconclusive means small, poorly fitted or top-dose-only effect, or another doubt; inactive means no such curve, though single readings can be large; an effect the other way counts as inactive or inconclusive.

CCOc1ccc(/C=C/C(=O)c2cccs2)cc1	TDP1 cell CPT 27µM, DT40 TDP1 no CPT inconclusive (no result: IL1B secr inh, HT1080 IDH1KD tx, HT1080-NT tox, ELG1 repair inh)
COc1ccc(/C=N/NC(=O)c2ccn[nH]2)cc1COc1ccc(Cl)cc1Cl	TDP1 cell CPT inconclusive, IL1B secr inh -78.8, DT40 TDP1 no CPT inconclusive, HT1080-NT tox inconclusive, ELG1 repair inh inconclusive
COc1ccc(NC(=O)CSCC(=O)NC2(C)CCS(=O)(=O)C2)cc1 (stereo not drawn)	none
OC(CN1CCCCC1)CN(c1ccccc1)c1ccccc1 (stereo not drawn)	TDP1 cell CPT inconclusive, DT40 TDP1 no CPT 26µM
O=C(Nc1ccc(Br)cc1F)c1ccncc1	IL1B secr inh inconclusive, ELG1 repair inh inconclusive
CCOC(=O)C1(COCc2ccccc2)CCCCC1=O (stereo not drawn)	none (no result: ELG1 repair inh)
CC(C)NC(=O)c1cc(C2CCCCN2C(=O)OCCF)on1 (stereo not drawn)	IL1B secr inh -67 (no result: ELG1 repair inh)
CCc1ccccc1OCC(=O)Nc1cccc(S(=O)(=O)NCc2ccco2)c1	TDP1 cell CPT 18.4µM, IL1B secr inh inconclusive, DT40 TDP1 no CPT inconclusive, ELG1 repair inh inconclusive
COc1ccc(S(=O)(=O)N(C)CC(=O)NCCCn2ccnc2)cc1Cl	HT1080-NT tox inconclusive
COc1ccc(C(C)=O)cc1Cn1c(C)c(C(=O)NCc2cccc(C)c2)sc1=O	TDP1 cell CPT inconclusive, IL1B secr inh -78.5, DT40 TDP1 no CPT inconclusive (no result: ELG1 repair inh)
CC(=O)c1ccc([N+](=O)[O-])cc1	none
CN1CCN(CCCNC(=O)c2ccc(/C=C3/Sc4ccccc4N(Cc4cccc(Cl)c4)C3=O)cc2)CC1	TDP1 cell CPT inconclusive, DT40 TDP1 no CPT inconclusive, ELG1 repair inh inconclusive
Cc1ccc(NC(=S)NC(=O)c2ccc(-c3ccc(Cl)cc3)o2)c(O)c1	TDP1 cell CPT 20.6µM, HT1080 IDH1KD tx inconclusive, DT40 TDP1 no CPT 20.6µM, HT1080-NT tox inconclusive, ELG1 repair inh inconclusive
CCOC(=O)C1CCN(C(c2cccc(F)c2)c2c(O)cc(C)n(CCOC)c2=O)CC1 (stereo not drawn)	none (no result: IL1B secr inh, HT1080 IDH1KD tx, HT1080-NT tox, ELG1 repair inh)
Cc1ccccc1-n1c(SCC(=O)NC2CCS(=O)(=O)C2)nc2ccccc2c1=O (stereo not drawn)	TDP1 cell CPT inconclusive, DT40 TDP1 no CPT inconclusive
Cc1cc(C)cc(OCCOCCn2c(-c3ccc(Cl)cc3)nc3ccccc3c2=O)c1	TDP1 cell CPT inconclusive (no result: IL1B secr inh, HT1080 IDH1KD tx, HT1080-NT tox, ELG1 repair inh)
Cc1c(C#N)c(NC(=O)CCl)n(Cc2ccc(F)cc2)c1C	TDP1 cell CPT 5.2µM, IL1B secr inh -77, HT1080 IDH1KD tx inconclusive, DT40 TDP1 no CPT 5.8µM, HT1080-NT tox inconclusive, ELG1 repair inh inconclusive
CC(C)(C)c1cc(CN2CCN(CCO)CC2)cc(C(C)(C)C)c1O	TDP1 cell CPT 13µM, HT1080 IDH1KD tx inconclusive, DT40 TDP1 no CPT 20.6µM
CCN(CC)CCCNC(=O)c1cn(CC)c2ccc(S(=O)(=O)N3CCc4ccccc4C3)cc2c1=O	TDP1 cell CPT inconclusive, DT40 TDP1 no CPT 29.1µM
Cc1ccc(-n2nc(C(=O)N(C)c3ccc(C)c(C)c3)c3c4ccccc4n(C)c3c2=O)cc1	TDP1 cell CPT 16.4µM, DT40 TDP1 no CPT 13µM (no result: IL1B secr inh, HT1080 IDH1KD tx, HT1080-NT tox, ELG1 repair inh)
CCn1c2ccccc2c2cc(CNCCCN3CCOCC3)ccc21	TDP1 cell CPT 21µM, HT1080 IDH1KD tx 21µM, DT40 TDP1 no CPT 16µM, HT1080-NT tox inconclusive
Cc1ccc(NC(=O)CSCC(=O)N(C)CC(=O)Nc2cccc3ccccc23)cc1	none
Cc1ccc(NC(=O)CC2SC3=NCCN3C2=O)cc1 (stereo not drawn)	TDP1 cell CPT inconclusive, DT40 TDP1 no CPT inconclusive
O=C(NCc1ccccc1F)C1CCN(Cc2cc3ccccc3n2Cc2cccc(Cl)c2)CC1	TDP1 cell CPT inconclusive, DT40 TDP1 no CPT 23.1µM (no result: IL1B secr inh, HT1080 IDH1KD tx, HT1080-NT tox, ELG1 repair inh)
O=C(Nc1ccc2nc(-c3cccs3)[nH]c2c1)c1ccco1	TDP1 cell CPT inconclusive, DT40 TDP1 no CPT inconclusive, ELG1 repair inh inconclusive
COC(=O)c1c(-c2cccs2)csc1NC(=O)c1cccc(Cl)c1	TDP1 cell CPT inconclusive (no result: IL1B secr inh, HT1080 IDH1KD tx, HT1080-NT tox, ELG1 repair inh)
Clc1ccc2[nH]c3c(N4CCC5(CC4)OCCO5)ncnc3c2c1	TDP1 cell CPT 23µM, IL1B secr inh inconclusive, HT1080 IDH1KD tx 8.2µM, DT40 TDP1 no CPT 18µM, HT1080-NT tox 16µM, ELG1 repair inh inconclusive
Cc1ccc(S[C@@H](CCN2CC[C@H](C(C)(C)C)CCC2=O)c2ccccc2)cc1	TDP1 cell CPT inconclusive, HT1080 IDH1KD tx inconclusive, DT40 TDP1 no CPT inconclusive, HT1080-NT tox inconclusive
COc1cccc(CN(C(=O)Cc2c[nH]c3ccccc23)C(C(=O)NC2CCCCC2)c2cccs2)c1 (stereo not drawn)	ELG1 repair inh 18.4µM
COc1ccc(CCNC(=O)CCn2c(=O)c3ccccc3n(CC(=O)Nc3ccc(C)cc3C)c2=O)cc1OC	none (no result: IL1B secr inh, HT1080 IDH1KD tx, HT1080-NT tox, ELG1 repair inh)
Cc1cc(C)c(S(=O)(=O)N2CCN(c3ccccn3)CC2)c(C)c1	IL1B secr inh inconclusive
CCC1CCCCN1S(=O)(=O)c1ccc(NC(=O)c2nc(S(C)(=O)=O)ncc2Cl)cc1 (stereo not drawn)	TDP1 cell CPT 1.46µM, IL1B secr inh -100.6, HT1080 IDH1KD tx 3.26µM, DT40 TDP1 no CPT 2.59µM, HT1080-NT tox 4.61µM, ELG1 repair inh inconclusive
Cc1ccc(S(=O)(=O)NC(=O)c2cccc(N(C)C)c2)cc1	none
COC(=O)Cn1c(=O)c2cccn2c2cccnc21	none (no result: IL1B secr inh, HT1080 IDH1KD tx, HT1080-NT tox, ELG1 repair inh)
CC(=O)OC[C@@H]1CN(Cc2cccc(C(F)(F)F)c2)C[C@H](n2cnc3c(NCc4ccco4)ncnc32)O1	TDP1 cell CPT inconclusive, DT40 TDP1 no CPT inconclusive (no result: ELG1 repair inh)
O=C(CN1CCCC1)N1c2ccccc2Sc2ccccc21	none
C=CCn1c(=O)c2c(nc3n2CC(C)CN3Cc2ccccc2)n(C)c1=O (stereo not drawn)	DT40 TDP1 no CPT inconclusive
